DPM-DC inhibit = S. pneumoniae DPM-DC inhibition. purified DPM-DC, PK/LDH coupled NADH fluorescence. calls only at 10 µM. actives 0.49% (n = 65,000). AID 556;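 active = the 320 compounds with the highest percent inhibition in the single-dose primary screen, excluding strongly autofluorescent ones, cut at about 32% in these data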;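 also: kinetic rate of NADH fluorescence loss reporting ADP formed by the decarboxylase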
NADH coupling = inhibition of NAD/NADH coupling enzymes, library profiling; coupled PK/LDH NADH assays, four targets; AID 774; actives 0.02% (n = 65,000); IC50, µM (doses to about 10 µM), inactives show at the highest dose inhibition;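 active = single-dose screening hits from any of four coupled enzyme assays that gave an IC50 when retested across doses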;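 also: the DPM-DC format reads NADH fluorescence rather than 340 nm absorbance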
Abs 340nm = absorbance at 340 nm; compound absorbance at 340 nm, fold over control; fold change at 10 µM; 65,000 tested, under 10 active; AID 708;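 active = at 10 µM dose, initial 340 nm absorbance at least 2 fold that of control wells; inactive = change under 2 fold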;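 also: initial absorbance extrapolated from kinetic A340 decline of NADH oxidation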
Spn MK inh = S. pneumoniae mevalonate kinase inhibition. inhibition, % at 10 µM. AID 555. purified MK, PK/LDH-coupled NADH absorbance 340 nm. actives 0.48% (n = 65,000);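 active = ranked among the strongest by inhibition in the single 10 µM screen, a fixed top-ranked set picked for dose follow-up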
Autofluor 339 = intrinsic fluorescence of library compounds, ex339/em460 – biochemical, MLSMR library, data from DPM-DC assay, artefact control, profiling panel. compound autofluorescence, ex339/em460 nm, NADH buffer; stronger effect = higher value; 1 = no-compound wells, NADH background. fluorescence fold increase at 10 µM. actives 5.5% (n = 65,000). AID 709;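 active = at 10 µM, mean starting fluorescence two-fold or more over control wells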;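 also: signal is the first read of a kinetic run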
PMK inhibit = blocks S. pneumoniae phosphomevalonate kinase; actives 0.49% (n = 65,000); inhibition, % at 10 µM; AID 539; purified PMK, PK/LDH-coupled NADH absorbance 340 nm;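 active = top-ranked compounds by inhibition in the single 10 µM screen, taking a fixed number of the strongest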;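 also: 0% = full reaction with DMSO carrier and 100% = background rate without enzyme reaction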
Active calls of the source: *; i = inactive; / = no result given; + = active, no number. Rows were chosen to be rich in hits. Some 6.3% of all compounds tested hit in one or more screens of this group.

SMILES | DPM-DC inhibit | NADH coupling | Abs 340nm | Spn MK inh | Autofluor 339 | PMK inhibit
C=CCNc1oc(-c2ccc(OCC)cc2)nc1C#N | / | 2% | 1.1 | 3 | 2.3* | 0
O=C1CC(N2CCC(O)(c3ccc(Cl)cc3)CC2)C(=O)N1Cc1ccc(N2CCCC2=O)cc1 (configuration not stated) | i | 0% | 1.1 | 1 | 1.1 | 0
CCOc1cc(S(=O)(=O)N2CCC(Cc3ccccc3)CC2)c(OCC)cc1-n1cnnn1 | i | 2% | 1 | 0 | 1.4 | 2
COCC(C)NCc1ccc(C)cc1C (configuration not stated) | i | 20% | 1.1 | 52* | 1.1 | 1
COCCN(C(=O)Nc1ccccc1)c1ccccc1C | i | 3% | 1 | 6 | 1.1 | 4
Cc1ccc2cc3cc(C(=O)NCCN4CCOCC4)oc3nc2c1 | / | 14% | 1.1 | 0 | 3.2* | 5
CC(=O)C1=C(C)NC(C)=C(C(C)=O)C1c1cccs1 | i | 1% | 1 | 0 | 1 | 1
OCC#CCSc1nnc(-c2ccncc2)o1 | i | 8% | 1 | 11 | 1.1 | 12
CCOc1ccc2nc(NC(=O)c3ccoc3C)sc2c1 | i | 4% | 1.1 | 8 | 1.3 | 4
N#Cc1nc(COc2ccccc2Cl)oc1NCc1ccc(F)cc1 | i | 2% | 1 | 3 | 1.3 | 3
O=C(COC(=O)c1cc(-c2ccco2)nc2ccccc12)NCc1ccc2c(c1)OCO2 | / | 2% | 1 | 9 | 2.1* | 0
Cc1ccccc1OCCCN1CCCC1 | i | 14% | 1.1 | 43* | 1.1 | 0
CN1CCc2cc3c(c4c2C1CC41CCC(=NO)CC1)OCO3 (configuration not stated) | i | 13% | 1 | 12 | 1.8 | 7
COc1ccc2cc(CN(Cc3cccnc3)Cc3nnnn3Cc3ccccc3)c(=O)[nH]c2c1 | i | 9% | 1.1 | 9 | 1.2 | 13
COc1ccc(NS(=O)(=O)c2cccc(-c3nnc4n3CCCCC4)c2)cc1 | i | 1% | 1 | 4 | 1.1 | 0
CN(C1CCCCC1)S(=O)(=O)c1ccccc1 | i | 5% | 1 | 6 | 1.1 | 5
Cc1ccc2c(c1)c1c(n2CC(O)Cn2c(C)nc3ccccc32)C(=O)CCC1 (configuration not stated) | / | 16% | 1.1 | 11 | 2* | 21
O=c1oc(-c2cccs2)nc2sc3c(c12)CCCCC3 | / | 5% | 1 | 2 | 2.1* | 8
O=C(COc1ccc2c3c(c(=O)oc2c1)CCC3)c1ccc2c(c1)OCO2 | i | 7% | 1.1 | 4 | 1.7 | 3
CN1/C(=C\C(=O)C(F)F)C(C)(C)c2ccccc21 | i | 5% | 1 | 32 | 1.1 | 0
COc1ccc(OC)c(C(=O)CSc2nnc(-c3ccc(OC)c(OC)c3)o2)c1 | i | 5% | 1 | 6 | 2* | 0
COCCn1c(=NC(=O)CSCC(=O)NC2CCCCC2)sc2cc(OC)ccc21 | i | 6% | 1.1 | 4 | 2* | 13
CCOC(=O)CSc1nc2ccccc2c(=O)n1CC1CCCO1 (configuration not stated) | i | 4% | 1.1 | 0 | 1.2 | 11
Cc1nc2ccccn2c1/C(O)=C1\C(=O)C(=O)N(CCN(C)C)C1c1cccnc1 (configuration not stated) | i | 3% | 1.1 | 2 | 1.1 | 8
Cc1nn2c3c(cnc2c1-c1ccccc1)C(=O)CCC3 | i | 3% | 1.1 | 7 | 1.1 | 3
SMILES | DPM-DC inhibit | NADH coupling | Abs 340nm | Spn MK inh | Autofluor 339 | PMK inhibit
CN1CC=C2C(C#N)=C(N)C(C#N)(C#N)C(CCc3ccccc3)C2C1 (configuration not stated) | i | 6% | 1 | 3 | 2* | 1
CCOC(=O)c1cc2c(=O)n3ccccc3nc2n(CCCOC)c1=NC(=O)c1cccnc1 | i | 5% | 1.1 | 8 | 1.7 | 0
COc1ccc(C2(CNC(=O)CCC(=O)O)CCCC2)cc1 | i | 5% | 1 | 7 | 1.1 | 9
Cc1csc(SCc2nc3sc4c(c3c(=O)[nH]2)CCC4)n1 | i | 3% | 1 | 4 | 1 | 17
CCOc1cc(CN2CCN(c3ccc(C(C)=O)cc3)CC2)ccc1OC | i | 15% | 1.2 | 44* | 1.1 | 0
C=CCOC(=O)C1=C(C)NC(SCC(=O)NC(=O)OCC)=C(C#N)C1c1cccnc1 (configuration not stated) | i | 14% | 1.1 | 3 | 3.1* | 7
O=C(COC(=O)c1cc(-c2cccs2)nc2ccccc12)NCc1ccco1 | / | 9% | 1 | 2 | 4.9* | 15
Cc1cccn2c(=O)c3cc(C(=O)NC(C)c4ccccc4)c(=N)n(CCCn4ccnc4)c3nc12 (configuration not stated) | / | 3% | 1.1 | 0 | 3.8* | 6
Cc1cccn2c(=O)c3cc(C(=O)N4CCc5ccccc5C4)n(C)c3nc12 | / | 8% | 1.1 | 5 | 5* | 10
Cc1occc1-c1nnc(SCC(=O)Nc2nccs2)n1CCc1ccccc1 | i | 12% | 1 | 11 | 2.1* | 13
CCOC(=O)N1CCC(NC(=O)c2cc3cc4cc(OC)ccc4nc3o2)CC1 | / | 5% | 1.1 | 0 | 5.1* | 9
Cn1c(=O)c2c(nc(NCCO)n2CCc2ccccc2)n(C)c1=O | i | 7% | 1 | 7 | 1.2 | 11
CN(Cc1c(O)ccc2c1oc(=O)c1ccccc12)C1CCCCC1 | i | 8.8µM* | 1.1 | 50* | 1.2 | 18
COc1ccc(-c2coc3c(CN4CCCCC4)c(O)c(CN4CCCCC4)c(O)c3c2=O)cc1 | i | 3% | 1 | 0 | 1 | 26*
CCOCC(=O)Nc1c(C(=O)Nc2ccc(OC)cc2OC)oc2ccccc12 | / | 3% | 1 | 6 | 2.4* | 11
O=C1C2CC=CCC2C(=O)N1c1ccc(Cc2ccncc2)cc1 (configuration not stated) | i | 4% | 0.99 | 3 | 1 | 0
COC(=O)c1ccc(-c2sc3nc(N4CCOCC4)c4c(c3c2N)CCCC4)o1 | / | 1% | 1 | 1 | 2.5* | 0
Cc1cc(F)ccc1S(=O)(=O)Nc1ccccc1C(=O)Nc1ccc2[nH]c(=O)[nH]c2c1 | i | 5% | 1.1 | 10 | 1.2 | 4
CCCc1nc2oc3c(NCCN(C)C)ncnc3c2c2c1CCCC2 | i | 7% | 1 | 4 | 1.4 | 13
COc1ccc(C2=NOC(C(=O)NCCCN3CCOCC3)C2)cc1 (configuration not stated) | i | 2% | 0.99 | 0 | 1.1 | 3
N#Cc1nc(-c2ccc(OCc3ccccc3)cc2)oc1NCCCn1ccnc1 | / | 14% | 1 | 12 | 4* | 15

Assay outcomes: PubChem, SRMLSC
